# According to PubChem BioAssay (Tox21):
# A number with no mark means an inactive call. Inconclusive results are not listed. Where a call stands in place of a potency, no number is given. Activity calls are given as the source filed them. Unless noted, calls follow the shape of the dose curve; as a rule, active = well fitted curve in the direction sought with a large enough effect in the repeat runs; inconclusive = weak or mixed curves; inactive = no such curve, though single readings can be large; an effect the other way counts as inactive or inconclusive.
# Assays:
# [1] = qHTS assay to identify small molecule antagonists of the estrogen related receptor (ERR) signaling pathway from Tox21 library - cell viability counter screen (AID 1224834); also: nearly all actives have a fitted effect of over 30% in size; also: potency is read from the fitted curve at half-maximal effect
# Procedure, shortened: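 After 17.5 h of compound exposure at 37 C, ERR cells are incubated with CellTiter-Fluor for 30 min and fluorescence intensity serves as the viability measure.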
# [2] = qHTS assay to identify small molecule agonists of the constitutive androstane receptor (CAR) signaling pathway - cell viability counter screen (AID 1224836); also: nearly all actives have a fitted effect of over 45% in size; also: potency is read from the fitted curve at half-maximal effect
# Procedure, shortened: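 23 h treatment, 37 C, 5% CO2. Cell line: HepG2 stably expressing hCAR with a CYP2B6-2.2kb construct. Co-treatment: PK11195, 0.75 uM final. Read-out: CellTiter-Fluor fluorescence intensity.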
# [3] = qHTS assay to identify small molecule antagonists of the constitutive androstane receptor (CAR) signaling pathway - cell viability counter screen (AID 1224837); also: nearly all actives have a fitted effect of over 45% in size; also: potency is read from the fitted curve at half-maximal effect
# Procedure, shortened: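 Counter screen run in HepG2-CYP2B6-hCAR cells: 4 hr settle, compound titration (15 concentrations) with 50 nM CITCO, 23 hr at 37 C/5% CO2, CellTiter-Fluor fluorescence.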
# [4] = qHTS assay to identify small molecule antagonists of the estrogen related receptor signaling pathway with the pleiotropic PPARgamma coactivator (PGC) from Tox21 10K library - cell viability counter screen (AID 1224840; active = well fitted cell-killing curve with a large enough effect in the repeat runs, not every such curve was filed as active; also: nearly all actives have a fitted effect of over 40% in size; also: potency is read from the fitted curve at half-maximal effect)
# Procedure, shortened: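 Following seeding of 2,000 PGC/ERR cells/well and 6 hours' incubation, test compounds were delivered in DMSO. The plates then sat 17.5 hours at 37 C before a fluorogenic live-cell protease reagent (CellTiter-Fluor) was read after 30 min.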
# [5] = qHTS assay to identify small molecule antagonists of the estrogen related receptor signaling pathway with the pleiotropic PPARgamma coactivator (PGC) from Tox21 10K library (AID 1224841; call rule not given here; also: actives are mostly falling curves and most rising ones were filed inactive; nearly all actives have a fitted effect of over 50% in size; also: potency is read from the fitted curve at half-maximal effect)
# Procedure, shortened: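 qHTS antagonist format: PGC/ERR cells, 2k/well, compound in DMSO by pin transfer after 6 h attachment, 18 h treatment at 37 C, One-Glo luminescence read at 30 min.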
# [6] = qHTS assay to identify small molecule agonists of the estrogen related receptor signaling pathway with the pleiotropic PPARgamma coactivator (PGC) from Tox21 10K library (AID 1224842); also: nearly all actives have a fitted effect of over 15% in size; also: potency is read from the fitted curve at half-maximal effect
# Procedure, shortened: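 PGC/ERR reporter cells (NTP line) were seeded 2,000 per well, rested 6 h at 37 C/5% CO2, then pin-dosed with compounds in DMSO for 18 h at 37 C; luciferase read by One-Glo luminescence after 30 min at room temperature.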
# [7] = molecular target: Thyrotropin receptor (Homo sapiens) (UniProt P16473); assay: qHTS assay to identify small molecule agonists of the thyroid stimulating hormone receptor (TSHR) signaling pathway (AID 1224843; calls by dose curve; also: nearly all actives have a fitted effect of over 45% in size)
# Procedure, shortened: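 Cell line HEK293 with TSHR; density 800/well. Exposure 30 min RT. Readout HTRF cAMP (cAMP-d2/anti-cAMP-cryptate), 1 h RT before reading.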
# [8] = qHTS assay to identify small molecule agonists of the hypoxia (HIF-1) signaling pathway - cell viability counter screen (AID 1224844; calls by dose curve; also: nearly all actives have a fitted effect of over 50% in size; also: potency is read from the fitted curve at half-maximal effect)
# Procedure, shortened: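 Cells (HRE-bla ME-180, 2,000 per well) sat 5 hrs at 37C, got compound for 17 hrs, were read for CCF4-AM FRET, and were finally lysed with CellTiter-Glo for a 30 min room-temperature luminescence read.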
# [9] = qHTS assay to identify small molecule agonists of the hypoxia (HIF-1) signaling pathway (AID 1224846; active = well fitted activation curve with a large enough effect in the signal ratio in the repeat runs, not every such curve was filed as active; the % refers to the signal ratio)
# Procedure, shortened: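 A low-serum medium (0.5% dialyzed FBS) holding 2,000 HRE-bla ME-180 cells per well is preincubated for 5 hrs, dosed with compounds by pintool, and kept a further 17 hrs at 37C, 5% CO2 before CCF4-AM FRET detection of beta-lactamase.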
# [10] = qHTS assay to identify small molecule agonists of H2AX - cell viability counter screen (AID 1224847; calls by dose curve; also: nearly all actives have a fitted effect of over 30% in size; also: potency is read from the fitted curve at half-maximal effect)
# Procedure, shortened: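 Compounds tested at 15 concentrations were incubated 3 hr at 37C with wild-type CHO-K1 cells; cellular ATP-based luminescence (CellTiter-Glo) indicated viability.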
# [11] = qHTS assay to identify small molecule antagonists of the estrogen related receptor (ERR) signaling pathway from Tox21 library (AID 1224848); also: nearly all actives have a fitted effect of over 50% in size; also: potency is read from the fitted curve at half-maximal effect
# Procedure, shortened: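 Screening used an ERR reporter line supplied by NTP, exposed for 18 h at 37 C to library compounds delivered in DMSO. Signal was luciferase luminescence developed with ONE-Glo at room temperature for 30 min.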
# [12] = qHTS assay to identify small molecule agonists of the estrogen related receptor (ERR) signaling pathway from Tox21 library (AID 1224849; calls by dose curve; also: nearly all actives have a fitted effect of over 15% in size); settings: ERR reporter cell line, ONE-Glo luciferase, 18 h; at 92.4 µM (top of the series) unless noted
# Procedure, shortened: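 Screening used an NTP-provided ERR luciferase cell line. Compounds in DMSO were added 6 h after seeding and left 18 h at 37 C before a 30 min ONE-Glo step and luminescence reading.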
# [13] = qHTS RealTime-Glo MT Cell Viability Assay in HepG2 cells - 24 hour (AID 1224867); also: nearly all actives have a fitted effect of over 50% in size
# Procedure, shortened: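 Luminescence read-out: viable HepG2 cells reduce a prosubstrate to a NanoLuc substrate, giving a signal proportional to live cell number. Reads taken at 0, 8, 16, 24, 32 and 40 h of compound exposure at 37 C.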
# [14] = qHTS RealTime-Glo MT Cell Viability Assay in HEK293 cells - 32 hour (AID 1224868); also: nearly all actives have a fitted effect of over 50% in size; also: potency is read from the fitted curve at half-maximal effect
# Procedure, shortened: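 Nonlytic real-time viability readout: viable cells convert prosubstrate to NanoLuc substrate, giving luminescence proportional to live cell number. HEK293, 600 cells/well, compound added after 5 h, continuous culture at 37 C.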
# [15] = qHTS RealTime-Glo MT Cell Viability Assay in HepG2 cells - 40 hour (AID 1224870); also: nearly all actives have a fitted effect of over 50% in size; also: potency is read from the fitted curve at half-maximal effect
# Procedure, shortened: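 HepG2 cells mixed with RealTime-Glo MT reagents (NanoLuc plus cell-permeant prosubstrate) were seeded at 600 cells/well, incubated 5 h at 37 C/5% CO2, then pinned with compounds in DMSO; nonlytic luminescence tracked viability during 40 h treatment.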
# [16] = molecular target: Luciferin 4-monooxygenase (Photinus pyralis) (UniProt P08659); assay: qHTS assay to identify small molecule inhibitors of firefly luciferase (AID 1224835); also: nearly all actives have a fitted effect of over 25% in size; also: potency is read from the fitted curve at half-maximal effect
# Procedure, shortened: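 Quantitative HTS format; KM concentrations of both substrates. Purified P. pyralis FLuc activity quantified from luminescence images.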
# [17] = qHTS assay to identify small molecule agonists of H2AX (AID 1224845; active = well fitted activation curve with a large enough effect in the signal ratio in the repeat runs, not every such curve was filed as active; the % refers to the signal ratio)
# Procedure, shortened: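 Wild-type CHO-K1 cells plated overnight, then exposed 3 hr at 37C to compounds at 15 concentrations (0.76% DMSO). Lysed, then HTRF anti-pH2AX(S139)-cryptate/anti-H2AX-d2 detection after 24 hr at room temperature; emissions 665 and 620 nm.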
# [18] = A CellTox Green Cytotoxicity Assay to monitor cytotoxicity in HEK293 cells - 0 hour (AID 1224869); also: nearly all actives have a fitted effect of over 50% in size
# Procedure, shortened: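 Fluorescence intensity, read at 0, 8, 16, 24, 32 and 40 h of compound treatment, reflected dye binding to DNA of dead HEK293 cells; compounds (23 nL, DMSO) were added 5 h after plating cells with reagent.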
# [19] = molecular target: Nuclear receptor subfamily 1 group I member 3 (Homo sapiens) (UniProt Q14994); assay: qHTS assay to identify small molecule agonists of the constitutive androstane receptor (CAR) signaling pathway (AID 1224839); also: nearly all actives have a fitted effect of over 15% in size; also: potency is read from the fitted curve at half-maximal effect;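 as to activation: HepG2 cells stably carrying human CAR and a CYP2B6 luciferase reporter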
# Procedure, shortened: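 Compounds tested at 15 concentrations on HepG2 cells stably harbouring hCAR and CYP2B6-2.2kb reporter constructs, co-treated with PK11195 (0.75 uM final), 24 h at 37 C; luminescent reporter signal quantified.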
# [20] = molecular target: Nuclear receptor subfamily 1 group I member 3 (Homo sapiens) (UniProt Q14994); assay: qHTS assay to identify small molecule antagonists of the constitutive androstane receptor (CAR) signaling pathway (AID 1224838);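 also: HepG2 cells stably expressing hCAR with CYP2B6 luciferase reporter stimulated by CITCO; nearly all actives have a fitted effect of over 40% in size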; also: potency is read from the fitted curve at half-maximal effect
# Procedure, shortened: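 Cell line: HepG2 double-stable for hCAR and CYP2B6-2.2kb reporter. Agonist: CITCO, 50 nM final. Compounds: 15 concentrations, 24 h, 37 C. Detection: ONE-Glo luminescence.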
# Luciferin 4-monooxygenase (Photinus pyralis), sequence (P08659 whole entry, looked up): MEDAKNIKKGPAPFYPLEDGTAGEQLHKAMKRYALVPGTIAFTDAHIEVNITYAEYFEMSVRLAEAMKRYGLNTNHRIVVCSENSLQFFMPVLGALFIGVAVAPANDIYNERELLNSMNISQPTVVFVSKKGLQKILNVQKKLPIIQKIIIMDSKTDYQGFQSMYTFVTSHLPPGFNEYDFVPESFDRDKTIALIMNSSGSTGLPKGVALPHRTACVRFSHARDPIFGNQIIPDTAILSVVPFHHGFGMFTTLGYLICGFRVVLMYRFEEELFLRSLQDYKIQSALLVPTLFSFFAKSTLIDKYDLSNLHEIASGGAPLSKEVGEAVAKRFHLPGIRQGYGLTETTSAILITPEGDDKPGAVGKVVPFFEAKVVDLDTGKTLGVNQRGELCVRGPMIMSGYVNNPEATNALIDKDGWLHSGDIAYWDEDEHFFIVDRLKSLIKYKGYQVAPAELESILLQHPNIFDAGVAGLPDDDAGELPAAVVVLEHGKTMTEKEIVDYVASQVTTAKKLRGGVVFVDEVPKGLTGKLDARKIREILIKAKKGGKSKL
# Nuclear receptor subfamily 1 group I member 3 (Homo sapiens), sequence (Q14994 whole entry, looked up): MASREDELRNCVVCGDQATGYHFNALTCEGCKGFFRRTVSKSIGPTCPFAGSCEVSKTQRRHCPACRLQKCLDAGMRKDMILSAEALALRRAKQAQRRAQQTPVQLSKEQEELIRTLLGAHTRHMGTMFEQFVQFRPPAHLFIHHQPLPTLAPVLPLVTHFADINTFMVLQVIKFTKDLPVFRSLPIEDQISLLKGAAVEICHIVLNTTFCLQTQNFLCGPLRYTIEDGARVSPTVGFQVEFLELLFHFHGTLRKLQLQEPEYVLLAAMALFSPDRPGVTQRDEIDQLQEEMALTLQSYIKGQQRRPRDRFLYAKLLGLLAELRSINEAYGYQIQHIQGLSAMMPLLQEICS
# Thyrotropin receptor (Homo sapiens), sequence (P16473 whole entry, looked up): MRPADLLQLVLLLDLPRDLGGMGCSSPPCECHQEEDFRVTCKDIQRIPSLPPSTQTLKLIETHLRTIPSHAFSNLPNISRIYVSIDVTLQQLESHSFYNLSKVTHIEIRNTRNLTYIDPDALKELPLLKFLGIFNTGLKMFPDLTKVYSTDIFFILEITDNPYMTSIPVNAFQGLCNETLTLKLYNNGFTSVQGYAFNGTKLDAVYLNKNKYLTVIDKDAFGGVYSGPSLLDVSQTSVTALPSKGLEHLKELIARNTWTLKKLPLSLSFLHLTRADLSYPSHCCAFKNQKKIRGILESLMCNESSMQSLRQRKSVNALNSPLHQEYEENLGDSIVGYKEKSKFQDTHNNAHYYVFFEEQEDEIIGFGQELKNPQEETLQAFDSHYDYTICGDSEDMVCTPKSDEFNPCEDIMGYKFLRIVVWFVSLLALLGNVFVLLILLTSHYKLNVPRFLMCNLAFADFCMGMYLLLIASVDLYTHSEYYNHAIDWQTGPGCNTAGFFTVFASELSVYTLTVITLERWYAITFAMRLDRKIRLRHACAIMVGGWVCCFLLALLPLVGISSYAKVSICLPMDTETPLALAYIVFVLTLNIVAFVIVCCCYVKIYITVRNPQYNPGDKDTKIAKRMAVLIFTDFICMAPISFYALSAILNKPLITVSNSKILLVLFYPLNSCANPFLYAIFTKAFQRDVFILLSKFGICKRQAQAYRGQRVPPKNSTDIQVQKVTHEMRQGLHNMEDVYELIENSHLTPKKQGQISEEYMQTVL
SMILES,Potency [1],Potency [2],Potency [3],Potency [4],Potency [5],Potency [6],Potency [7],Potency [8],outcome [9],Potency [10],Potency [11],"activity change, positive = activation [12]",Potency [13],Potency [14],Potency [15],Potency [16],Potency [17],Potency [18],Potency [19],Potency [20]
COc1ccc(CCC(=O)c2c(O)cc(O[C@@H]3O[C@H](CO)[C@@H](O)[C@H](O)[C@H]3O[C@@H]3O[C@@H](C)[C@H](O)[C@@H](O)[C@H]3O)cc2O)cc1O,inactive,inactive,inactive,inactive,inactive,inactive,inactive,inactive,inactive,inactive,inactive,1.69%,inactive,inactive,inactive,–,–,–,–,–
CC(C)=CC=O,inactive,inactive,inactive,inactive,–,–,–,inactive,–,inactive,–,–,inactive,inactive,inactive,inactive,inactive,inactive,–,–
CC(CCO)CCc1ccccc1 (stereo not drawn),inactive,inactive,inactive,inactive,–,–,–,inactive,inactive,inactive,–,–,inactive,–,inactive,inactive,inactive,–,–,–
C(=C\c1ccccc1)/CN1CCN(C(c2ccccc2)c2ccccc2)CC1,inactive,inactive,inactive,inactive,–,–,inactive,inactive,–,–,–,–,inactive,–,inactive,–,–,–,inactive,–
CCc1cccc(N(C)C(N)=Nc2cccc3ccccc23)c1,inactive,inactive,inactive,inactive,–,–,inactive,inactive,inactive,–,–,–,inactive,–,inactive,–,inactive,inactive,inactive,–
NC(=O)Cn1c(=O)cc(CCN2CCN(c3nccc4sccc34)CC2)c2ccc(F)cc21,48.6 µM (active),–,–,–,61.1 µM (active),inactive,–,inactive,–,–,–,-34.9%,–,43.6 µM (active),inactive,44.8 µM (active),inactive,inactive,–,–
O=S(=O)(c1ccccc1)c1ccc(Cl)cc1,inactive,inactive,inactive,–,–,inactive,inactive,inactive,inactive,inactive,–,-31.4%,inactive,–,inactive,inactive,inactive,inactive,–,–
CCCc1c(OCCCOc2ccc(OCC(=O)O)cc2)ccc(C(C)=O)c1O,inactive,inactive,inactive,inactive,inactive,inactive,inactive,–,–,101 µM (active),inactive,-8.13%,inactive,inactive,inactive,–,–,inactive,–,–
CCOC(=O)OCC,inactive,inactive,inactive,–,–,–,inactive,inactive,inactive,inactive,–,–,inactive,inactive,inactive,inactive,inactive,inactive,–,–
Fc1ccccc1[C@@H](F)COC1CCC(Nc2ncnc3[nH]ncc23)CC1 (stereo partly drawn),30.6 µM (active),–,–,–,–,–,inactive,inactive,inactive,101 µM (active),–,–,inactive,21.9 µM (active),inactive,inactive,inactive,inactive,inactive,–
CC1=C(/C=C/C(C)=C\C=C\C(C)=C\C(=O)O)C(C)(C)CCC1,54.5 µM (active),inactive,–,–,–,–,–,49 µM (active),–,inactive,–,–,–,inactive,inactive,39.9 µM (active),–,–,24.3 µM (active),inactive
CC(C)CCCC(=O)O,inactive,inactive,inactive,–,inactive,inactive,–,inactive,inactive,inactive,–,0.997%,inactive,inactive,inactive,inactive,inactive,inactive,–,–
CC(C)(C)CC(C)(C)c1ccc(OCCO)cc1,48.3 µM (active),48.3 µM (active),43 µM (active),–,19.2 µM (active),inactive,–,inactive,–,100 µM (active),3.83 µM (active),-58.8%,inactive,–,inactive,inactive,inactive,inactive,–,–
COc1cc2c(N3CCN(C(=O)Nc4ccc(OC(C)C)cc4)CC3)ncnc2cc1OCCCN1CCCCC1,29.8 µM (active),–,–,29.8 µM (active),inactive,33.5 µM (active),inactive,–,–,inactive,–,-32.4% [at 42.5 µM],inactive,9.52 µM (active),–,inactive,inactive,inactive,inactive,15 µM (active)
CCOC(=O)[C@@H](C)Oc1ccc(Oc2nc3ccc(Cl)cc3o2)cc1,inactive,inactive,inactive,inactive,inactive,inactive,–,inactive,inactive,–,–,-39.1%,–,21.9 µM (active),–,–,inactive,inactive,–,inactive
Nc1ccc(S(=O)(=O)O)c(N)c1,inactive,inactive,inactive,–,inactive,inactive,inactive,inactive,inactive,inactive,inactive,1.48%,inactive,inactive,inactive,inactive,–,inactive,–,–
CO[C@H]1C=CO[C@@]2(C)Oc3c(C)c(O)c4c(O)c(c5c(c4c3C2=O)=NC2(CCN(CC(C)C)CC2)N=5)NC(=O)/C(C)=C\C=C/[C@H](C)[C@H](O)[C@@H](C)[C@@H](O)[C@@H](C)[C@H](OC(C)=O)[C@@H]1C,47.5 µM (active),53.3 µM (active),47.5 µM (active),–,23.8 µM (active),inactive,–,–,inactive,98.6 µM (active),30 µM (active),-63.3%,–,38.1 µM (active),inactive,–,–,inactive,inactive,inactive
CCCCC1C(=O)N(c2ccccc2)N(c2ccc(O)cc2)C1=O (stereo not drawn),18.8 µM (active),inactive,–,–,–,inactive,–,–,inactive,–,–,-65.4% [at 42.5 µM],–,–,23.9 µM (active),inactive,inactive,inactive,inactive,29.8 µM (active)
